Measurements from the supplement of paper PMC4466236.
In all, about 33,000 sequences were measured (“E-score (dimensionless, -0.5 to 0.5)”: median about -0.058, highest 2% from about 0.35 on). For the sample, the highest values were picked, then their nearest neighbours and some sequences at random.

What follows are sequences tested on MvaT (assay: PBM 8-mer E-score (mean of HK and ME arrays) (E-score (dimensionless, -0.5 to 0.5)); higher = stronger relative binding preference).
Procedure, shortened: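 Full-length P. aeruginosa MvaT carrying an N-terminal glutathione S-transferase tag was tested by protein binding microarray following a previously described protocol. Two universal double-stranded 60-mer arrays, ME and HK, were used, each with a constant 25-mer primer region and a variable 35-mer region covering all 8-mers. The rank-based E-score is the mean of the two arrays, parsed with a custom script. Its range runs from -0.5 to 0.5 for each 8-mer.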
With CGTATAAA the “PBM 8-mer E-score” value was 0.209.
With CACTTATC the “PBM 8-mer E-score” value was 0.14.
In the case of GGAATTAA, the “PBM 8-mer E-score” value is reported as 0.347.
CTAATAAC was tested, and the “PBM 8-mer E-score” value was 0.326.
For AGTAATGA, the “PBM 8-mer E-score” value was 0.165.
With CTAGTATC the “PBM 8-mer E-score” value was -0.0351.
With AACTGACG the “PBM 8-mer E-score” value was 0.0522.
AGTATATC was tested, and the “PBM 8-mer E-score” value was 0.259.
For GTTAATCA, the “PBM 8-mer E-score” value was 0.183.
With TAATATAA the “PBM 8-mer E-score” value was 0.463.
For ATGTAGTC, the “PBM 8-mer E-score” value was 0.1.
With CGCTTAGA the “PBM 8-mer E-score” value was -0.0246.
In the case of AGTCATTA, the “PBM 8-mer E-score” value is reported as 0.14.
With CTTATATC the “PBM 8-mer E-score” value was 0.184.
With AAATATCG the “PBM 8-mer E-score” value was 0.295.
With AGGATAAT the “PBM 8-mer E-score” value was 0.353.
With CTCATTAA the “PBM 8-mer E-score” value was 0.196.
AAGCCGGA was tested, and the “PBM 8-mer E-score” value was -0.238.
With TATTAAGA the “PBM 8-mer E-score” value was 0.366.
In the case of AACGCTTA, the “PBM 8-mer E-score” value is reported as 0.0532.
With ACAATCAC the “PBM 8-mer E-score” value was 0.00599.
In the case of ACGGTTTC, the “PBM 8-mer E-score” value is reported as -0.215.
With AGTTATAG the “PBM 8-mer E-score” value was 0.316.
For AGATAAAA, the “PBM 8-mer E-score” value was 0.178.
With AAGAATAA the “PBM 8-mer E-score” value was 0.368.
In the case of CAATCCAA, the “PBM 8-mer E-score” value is reported as -0.0468.
In the case of CGAATATC, the “PBM 8-mer E-score” value is reported as 0.0677.
GCGCGTAC was tested, and the “PBM 8-mer E-score” value was -0.156.
With ACGGGCCG the “PBM 8-mer E-score” value was -0.277.
In the case of CCTACCTC, the “PBM 8-mer E-score” value is reported as -0.226.
In the case of CATTATAC, the “PBM 8-mer E-score” value is reported as 0.295.
With CTATTAAA the “PBM 8-mer E-score” value was 0.283.
With TTGGAAAA the “PBM 8-mer E-score” value was 0.114.
AATACACA was tested, and the “PBM 8-mer E-score” value was 0.151.
With ATAAAAAA the “PBM 8-mer E-score” value was 0.387.
CGATATAC was tested, and the “PBM 8-mer E-score” value was 0.219.
For GGTTATAC, the “PBM 8-mer E-score” value was 0.0501.
For CAGGCTCG, the “PBM 8-mer E-score” value was -0.325.
